This is part of a sample that, as a whole, favours compounds with a hit. Of some 79,000 tested, about 15% had one in any assay. Activity calls are given as the source filed them. Cut-off read from the data, not from the text of the source: active = growth inhibition above about 70%; inactive = the rest.
Legend:
[1] = NCI Yeast Anticancer Drug Screen. Data for the mlh1 strain (AID 171);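 note: 0% = growth of vehicle-treated control cultures of the same strain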; conditions: S. cerevisiae mlh1 strain growth inhibition, stronger effect = higher value
Procedure, shortened: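 Read-out: growth inhibition versus vehicle controls. Strain: engineered yeast with a defined DNA repair or cell cycle defect, compound-treated.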

[2] = NCI Yeast Anticancer Drug Screen. Data for the sgs1 strain (AID 173);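 note: 0% = growth of vehicle-only control cultures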; conditions: S. cerevisiae sgs1 mutant, stronger effect = higher value
Procedure, shortened: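 Read-out: yeast growth inhibition relative to vehicle controls, following compound exposure of a strain with a defined DNA repair/cell cycle alteration.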

[3] = NCI Yeast Anticancer Drug Screen. Data for the mlh1 rad18 strain (AID 175); conditions: S. cerevisiae mlh1 rad18 strain growth inhibition, stronger effect = higher value
Procedure, shortened: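 Yeast w/ defined DNA-repair lesions; compound exposure; growth vs vehicle controls → % inhibition.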

[4] = NCI Yeast Anticancer Drug Screen. Data for the rad18 strain (AID 177); conditions: S. cerevisiae rad18 mutant growth inhibition, stronger effect = higher value
Procedure, shortened: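 Readout: growth inhibition vs vehicle controls. Cells: genetically altered yeast strain, DNA repair defect.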

[5] = NCI Yeast Anticancer Drug Screen. Data for the rad52 strain (AID 147);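 note: 0% = growth of vehicle-treated control cultures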; conditions: S. cerevisiae rad52 mutant growth inhibition, stronger effect = higher value
Procedure, shortened: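 Read-out: growth inhibition versus vehicle-treated controls. Cells were a DNA repair-deficient yeast strain treated with compounds.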

[6] = NCI Yeast Anticancer Drug Screen. Data for the wt1 strain (AID 149);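 note: 0% = growth of vehicle-treated wt1 cultures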; conditions: S. cerevisiae wt1 strain (SPY 50644) growth inhibition, stronger effect = higher value
Procedure, shortened: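 Yeast wt1 strain exposed to compounds; growth inhibition measured relative to vehicle-treated controls.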

[7] = NCI Yeast Anticancer Drug Screen. Data for the rad50EPP+ strain (AID 151);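 note: 0% = growth of vehicle-treated control cultures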; conditions: S. cerevisiae rad50 mutant strain, stronger effect = higher value
Procedure, shortened: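 Growth inhibition read against vehicle controls in rad50EPP+ yeast, a strain altered in DNA damage repair, after compound exposure.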

[8] = NCI Yeast Anticancer Drug Screen. Data for the mgt1 strain (AID 153); conditions: S. cerevisiae mgt1 mutant growth inhibition, stronger effect = higher value
Procedure, shortened: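 mgt1 yeast grown with test compound; read-out is growth inhibition versus vehicle-treated cultures.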

[9] = NCI Yeast Anticancer Drug Screen. Data for the rad50 strain (AID 155);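 note: 0% = growth of vehicle-only cultures of the same strain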; conditions: S. cerevisiae rad50 strain growth inhibition, stronger effect = higher value
Procedure, shortened: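 Yeast carrying a defined DNA repair defect were exposed to test compounds, and growth was compared with vehicle-treated controls to give percent inhibition.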

[10] = NCI Yeast Anticancer Drug Screen. Data for the rad14 strain (AID 159);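 note: 0% = growth of vehicle-treated control cultures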; conditions: S. cerevisiae rad14 strain growth inhibition, stronger effect = higher value
Procedure, shortened: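 Yeast cells carrying a defined DNA-repair defect were exposed to compounds, and growth inhibition was calculated relative to vehicle-treated control cultures.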

[11] = NCI Yeast Anticancer Drug Screen. Data for the sgs1 mgt1 strain (AID 161);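 note: 0% = growth of cultures given vehicle only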; conditions: S. cerevisiae sgs1 mgt1 strain, stronger effect = higher value
Procedure, shortened: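 Genetically altered yeast, compound exposure, growth inhibition relative to vehicle.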

[12] = NCI Yeast Anticancer Drug Screen. Data for the CLN2oe strain (AID 163);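 note: 0% = growth of vehicle-only control cultures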; conditions: S. cerevisiae CLN2oe strain, stronger effect = higher value
Procedure, shortened: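 Read-out: yeast growth inhibition, expressed relative to vehicle-only controls. The strain bears an engineered cell-cycle alteration.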

[13] = NCI Yeast Anticancer Drug Screen. Data for the cln2 rad14 strain (AID 165);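 note: 0% = growth equal to vehicle treated cultures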; conditions: S. cerevisiae cln2 rad14 strain, stronger effect = higher value
Procedure, shortened: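 cln2 rad14 yeast strain; compound exposure; growth inhibition read vs vehicle controls.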

[14] = NCI Yeast Anticancer Drug Screen. Data for the bub3 strain (AID 167); conditions: S. cerevisiae bub3 mutant strain, stronger effect = higher value
Procedure, shortened: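 Compounds were applied to a genetically altered yeast strain carrying a cell-cycle control defect. Growth inhibition was scored against vehicle-treated controls.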

[15] = NCI Yeast Anticancer Drug Screen. Data for the wt2 strain (AID 169);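 note: 0% = growth of vehicle-treated yeast cultures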; conditions: S. cerevisiae wt2 strain growth inhibition, stronger effect = higher value
Procedure, shortened: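 Read-out: growth inhibition versus vehicle-treated control cultures after compound exposure of the yeast strain.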

[16] = NCI Yeast Anticancer Drug Screen. Data for the mec2-1 strain (AID 157); conditions: S. cerevisiae mec2-1 strain, stronger effect = higher value
Procedure, shortened: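 Yeast mec2-1 mutant treated with compound. Readout: growth inhibition vs vehicle controls.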

[17] = at 5.0 µM (retest, dose inferred, filed as 0.5)
[18] = at 50.0 µM (retest, dose inferred, filed as 5.0)

Measured: growth inhibition

COc1ccc(C(C)c2cc3c(cc2OC(C)O)OCO3)cc1 (stereo unspecified)
inactive: [1]; at 1.2 µM -2% | [1]; at 3.7 µM -3% | [1]; at 11.0 µM -1% | [1]; at 33.0 µM 1% | [2]; at 1.2 µM -3% | [2]; at 3.7 µM -1% | [2]; at 11.0 µM 5% | [2]; at 33.0 µM 25% | [3]; [17] -1% | [3]; [18] 52% | [3]; at 50.0 µM 50.6% | [4]; at 1.2 µM -2% | [4]; at 3.7 µM 4% | [4]; at 11.0 µM 7% | [4]; at 33.0 µM 18%
active: [1]; at 100.0 µM 92% | [2]; at 100.0 µM 92% | [4]; at 100.0 µM 90%

CCN(CC)C(=S)SC(=S)N(CC)CC
inactive: [5]; at 1.2 µM -33% | [5]; at 3.7 µM -17% | [5]; at 11.0 µM 27% | [6]; at 1.2 µM -25% | [6]; at 3.7 µM -16% | [6]; at 11.0 µM 28% | [7]; at 1.2 µM -1% | [7]; at 3.7 µM 7% | [7]; at 11.0 µM 37% | [8]; at 1.2 µM -42% | [8]; at 3.7 µM -43% | [8]; at 11.0 µM 16% | [9]; at 1.2 µM -15% | [9]; at 3.7 µM 15% | [9]; [17] 10% | [9]; at 11.0 µM 29% | [9]; [18] 46% | [10]; at 1.2 µM -31% | [10]; at 3.7 µM -4% | [10]; at 11.0 µM 34% | [11]; [17] -9% | [12]; at 1.2 µM 0% | [12]; at 3.7 µM -8% | [12]; at 11.0 µM 18% | [12]; at 33.0 µM 63% | [13]; [17] -15% | [13]; [18] 18% | [13]; at 50.0 µM 40.2% | [14]; at 1.2 µM -25% | [14]; at 3.7 µM -21% | [14]; [17] 0% | [14]; at 11.0 µM -22% | [14]; at 33.0 µM 27% | [14]; [18] 58% | [15]; at 1.2 µM -21% | [15]; at 3.7 µM 32% | [15]; at 11.0 µM 60% | [1]; at 1.2 µM -38% | [1]; at 3.7 µM -48% | [1]; at 11.0 µM -6% | [2]; at 1.2 µM -43% | [2]; at 3.7 µM -18% | [2]; at 11.0 µM 44% | [3]; [17] 14% | [4]; at 1.2 µM -26% | [4]; at 3.7 µM 6% | [4]; at 11.0 µM 53%
active: [5]; at 33.0 µM 96% | [5]; at 100.0 µM 98% | [6]; at 33.0 µM 92% | [6]; at 100.0 µM 99% | [7]; at 33.0 µM 91% | [7]; at 100.0 µM 99% | [8]; at 33.0 µM 95% | [8]; at 100.0 µM 98% | [9]; at 33.0 µM 79% | [9]; at 50.0 µM 90% | [9]; at 100.0 µM 97% | [10]; at 33.0 µM 99% | [10]; at 100.0 µM 98% | [11]; [18] 87% | [11]; at 50.0 µM 92.8% | [12]; at 100.0 µM 98% | [14]; at 50.0 µM 91.4% | [14]; at 100.0 µM 97% | [15]; at 33.0 µM 98% | [15]; at 100.0 µM 99% | [1]; at 33.0 µM 88% | [1]; at 100.0 µM 98% | [2]; at 33.0 µM 90% | [2]; at 100.0 µM 98% | [3]; [18] 73% | [3]; at 50.0 µM 92% | [4]; at 33.0 µM 95% | [4]; at 100.0 µM 98%

O=C1/C(=C/c2ccc(Cl)c(Cl)c2)CNC/C1=C\c1ccc(Cl)c(Cl)c1
active: [5]; at 33.0 µM 76% | [5]; at 100.0 µM 93% | [6]; at 100.0 µM 95% | [9]; at 100.0 µM 95% | [16]; at 33.0 µM 74% | [16]; [18] 74% | [16]; at 50.0 µM 89.8% | [16]; at 100.0 µM 93% | [10]; at 100.0 µM 92% | [11]; at 50.0 µM 89.6% | [12]; at 100.0 µM 79% | [13]; at 50.0 µM 90.4% | [14]; [18] 82% | [14]; at 50.0 µM 91.8% | [14]; at 100.0 µM 92% | [15]; at 33.0 µM 96% | [15]; at 100.0 µM 97% | [1]; at 100.0 µM 94% | [2]; at 33.0 µM 78% | [2]; at 100.0 µM 94% | [3]; [18] 86% | [3]; at 50.0 µM 90.3% | [4]; at 100.0 µM 94%
inactive: [5]; at 1.2 µM 22% | [5]; at 3.7 µM 22% | [5]; at 11.0 µM 27% | [6]; at 1.2 µM 28% | [6]; at 3.7 µM 25% | [6]; at 11.0 µM 29% | [6]; at 33.0 µM 63% | [7]; at 1.2 µM 14% | [7]; at 3.7 µM 27% | [7]; at 11.0 µM 19% | [7]; at 33.0 µM 32% | [7]; at 100.0 µM 32% | [9]; at 1.2 µM 12% | [9]; at 3.7 µM 20% | [9]; [17] 19% | [9]; at 11.0 µM 29% | [9]; at 33.0 µM 68% | [9]; [18] 62% | [9]; at 50.0 µM 50% | [16]; at 1.2 µM 25% | [16]; at 3.7 µM 23% | [16]; [17] -9% | [16]; at 11.0 µM 41% | [10]; at 1.2 µM 7% | [10]; at 3.7 µM 8% | [10]; at 11.0 µM 20% | [10]; at 33.0 µM 52% | [11]; [17] 27% | [11]; [18] 66% | [12]; at 1.2 µM 15% | [12]; at 3.7 µM 7% | [12]; at 11.0 µM 29% | [12]; at 33.0 µM 48% | [13]; [17] 10% | [13]; [18] 42% | [14]; at 1.2 µM -8% | [14]; at 3.7 µM -9% | [14]; [17] 20% | [14]; at 11.0 µM 13% | [14]; at 33.0 µM 69% | [15]; at 1.2 µM 1% | [15]; at 3.7 µM 0% | [15]; at 11.0 µM -12% | [1]; at 1.2 µM 5% | [1]; at 3.7 µM 13% | [1]; at 11.0 µM 35% | [1]; at 33.0 µM 69% | [2]; at 1.2 µM 29% | [2]; at 3.7 µM 33% | [2]; at 11.0 µM 49% | [3]; [17] 6% | [4]; at 1.2 µM 25% | [4]; at 3.7 µM 16% | [4]; at 11.0 µM 33% | [4]; at 33.0 µM 64%
